FBW7 act: activators of human E3 ligase FBW7 | Q969H0 | AlphaScreen FBW7–phospho-cyclin E peptide binding, activator screen | normalized activity (activation), % at 26.1 µM | hit rate 0.13% among 650,000 | AID 1259310; in the data active = normalized activity above about 1.9%;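 note: purified mutant Fbw7 with reduced substrate affinity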
Target sequence (Q969H0 whole entry, looked up): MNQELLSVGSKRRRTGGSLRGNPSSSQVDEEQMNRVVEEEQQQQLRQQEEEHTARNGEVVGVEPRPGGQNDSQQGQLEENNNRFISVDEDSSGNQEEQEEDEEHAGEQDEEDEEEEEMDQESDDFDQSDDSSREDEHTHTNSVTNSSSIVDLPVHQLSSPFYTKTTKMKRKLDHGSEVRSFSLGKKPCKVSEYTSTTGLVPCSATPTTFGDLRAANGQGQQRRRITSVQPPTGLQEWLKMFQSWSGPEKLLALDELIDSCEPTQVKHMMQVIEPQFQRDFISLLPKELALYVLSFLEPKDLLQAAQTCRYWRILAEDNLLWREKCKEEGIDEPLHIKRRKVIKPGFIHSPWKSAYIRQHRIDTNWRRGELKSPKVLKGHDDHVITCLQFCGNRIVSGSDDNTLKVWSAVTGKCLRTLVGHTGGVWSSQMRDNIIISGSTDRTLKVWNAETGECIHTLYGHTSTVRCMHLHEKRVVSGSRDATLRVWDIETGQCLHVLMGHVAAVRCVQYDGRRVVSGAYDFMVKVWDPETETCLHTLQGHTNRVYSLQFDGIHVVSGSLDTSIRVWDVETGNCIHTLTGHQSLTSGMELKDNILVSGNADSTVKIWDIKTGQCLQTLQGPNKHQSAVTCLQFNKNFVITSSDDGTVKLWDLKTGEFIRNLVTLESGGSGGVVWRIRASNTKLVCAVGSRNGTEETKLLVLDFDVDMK
TEAD-YAP block: TEAD-YAP interaction inhibition. HEK-TIYL cells, TEAD-Gal4/YAP UAS-luciferase luminescence. inhibition, % at 9.12 µM. hit rate 1.4% among 640,000; in the data active = inhibition above about 32%
MITF primary: human MITF inhibition, primary screen; O75030; hit rate 0.91% among 650,000; inhibition, % at 2.6 µM; AlphaScreen MITF homodimerization, bead proximity signal; in the data active = inhibition above about 50%
GPR151 ag: activates the human receptor GPR151; Q8TDV0; PathHunter beta-arrestin GPR151 cells, luminescence; activation, % at 11.2 µM; hit rate 1% among 650,000; AID 1508602; in the data active = activation above about 4.9%
MITF confirm: human MITF inhibition, confirmation; shares compounds with MITF primary; AlphaScreen MITF homodimerization, biotin/His-MITF beads; inhibition, % at 2.6 µM; hit rate 16% among 4,700; AID 1259372;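 active = inhibition above a cutoff derived from the DMSO control wells, cut at about 28% in these data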;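 note: inhibitors lower the bead chemiluminescence by keeping MITF from dimerizing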
AlphaScreen DR: AlphaScreen optical interference, dose response counter-screen; shares compounds with MITF primary; AlphaScreen optical interference counterscreen, cell-free; IC50, µM; hit rate 6% among 480; AID 1259373; call rule not given here
AS interf ctr: AlphaScreen optical interference, counter-screen; shares compounds with MITF primary; LysRS AlphaScreen counterscreen, signal interference, triplicate; inhibition, % at 2.6 µM; hit rate 7.6% among 4,700;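 active = inhibition above a cutoff derived from the DMSO control wells, cut at about 30% in these data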
Large screens that a line does not name were inactive (follow-up assays come after a bar, where shown); ! = a repeat was not active. An excerpt weighted towards active compounds, which were near 3.4% of everything screened.

Cc1ccc(N(CC(O)CN2CCOCC2)S(=O)(=O)c2ccc([N+](=O)[O-])cc2)cc1 (stereo unspecified)	none
O=C(CSc1nc(NC2CCCCC2)c2ccccc2n1)NC1CCCCC1	MITF primary 58.3 | MITF confirm inactive | AS interf ctr inactive
Cn1c(SCC(=O)Nc2ccccc2)nc2c(oc3ccccc32)c1=O	none
COC(=O)c1[nH]c2c(c1C)C(=O)CC(c1ccccc1Cl)C2 (stereo unspecified)	TEAD-YAP block 52
CSc1ccc(C(=O)O)s1	MITF primary 75 | MITF confirm 35 | AlphaScreen DR inactive | AS interf ctr inactive
COc1ccc(/C=N/NC(=O)c2ccc(=O)n(C)c2)cc1	none
O=C1OC(c2cccc([N+](=O)[O-])c2)=N/C1=C\c1ccc(OCc2ccccc2)cc1	MITF primary 64 | MITF confirm 37 | AS interf ctr inactive
CN1CC[C@H](Oc2ccnc(C(=O)Nc3ccc4[nH]ncc4c3)c2)C1	none
C/C(=N\Nc1ccccc1Cl)c1ccccn1	none
O=C(Cn1ccccc1=S)c1ccccc1	MITF primary 63 | MITF confirm inactive | AS interf ctr inactive
COc1ccc(CCN2CCc3nc4ccncc4cc3C2)cc1	MITF primary 51 | MITF confirm inactive | AS interf ctr 34
COc1ccc(C)cc1NC(=O)C(NCC(O)c1ccccc1)c1ccccc1 (stereo unspecified)	MITF primary 84 | MITF confirm 30 | AlphaScreen DR inactive | AS interf ctr inactive
CC(C)CC(c1nnnn1CC1CCCO1)N1CCN(c2cccc(Cl)c2)CC1 (stereo unspecified)	MITF primary 84 | MITF confirm inactive | AS interf ctr inactive
COc1ccc(NC(=O)/C=C/c2ccco2)c(OC)c1	none
CN(Cc1ccc(C(F)(F)F)cc1)Cc1nc(-c2ccccn2)no1	none
O=c1c(O)c(-c2ccc(O)cc2O)oc2cc(O)cc(O)c12	MITF primary 67! | MITF confirm 43 | AlphaScreen DR inactive | AS interf ctr inactive
COc1ccccc1CN1CCN(C(=O)c2cccc(F)c2)CC1	none
O=C(/C=C/c1ccco1)NC(=S)Nc1ccc(Cl)c(C(=O)O)c1	MITF primary 76 | MITF confirm 64 | AlphaScreen DR inactive | AS interf ctr inactive
CCNCC(O)COCc1ccccc1Cl (stereo unspecified)	none
O=C(CN1CCN(C(=O)NCc2cccs2)CC1)c1ccco1	MITF primary 58 | MITF confirm inactive | AS interf ctr inactive
COc1cc(CN2CCN(c3ccc(F)cc3)CC2)cc(OC)c1OC	none
Cn1c(-c2ccc(F)cc2)cnc1NCc1cccc(F)c1	MITF primary 53 | MITF confirm inactive | AS interf ctr inactive
COc1ccc(C2C(C#N)=C(N)N(c3ccc(OC)cc3)C3=C2C(=O)CCC3)cc1 (stereo unspecified)	none
O=C(Nc1ccc(Oc2ccccc2)cc1)c1ccnc(-c2cccs2)c1	MITF primary 57 | MITF confirm 53 | AlphaScreen DR inactive | AS interf ctr inactive
Cn1c(Nc2cc(C(=O)NCc3cccc(C(F)(F)F)c3)ccn2)nc2ccccc21	TEAD-YAP block 35
COc1ccccc1CN1CCN(C(=O)c2ccc(F)cc2)CC1	none
COCC(C)NC(=O)CSc1nnc(Nc2ccc(C)c(C)c2)s1 (stereo unspecified)	none
CCS(=O)(=O)NCC(c1cccs1)S(=O)(=O)c1ccc(C)cc1 (stereo unspecified)	FBW7 act 3.2, MITF primary 85.4 | MITF confirm 82.5 | AlphaScreen DR inactive | AS interf ctr inactive
c1ccc(Nc2nc(NCc3cccnc3)c3ncn(C4CCCCC4)c3n2)nc1	none
O=C(c1ccccc1)N1CCC(N2CCN(c3ccccc3)CC2)CC1	MITF primary 79.4 | MITF confirm inactive | AS interf ctr inactive
CCN1CCN(Cc2cccc(Oc3ccccc3)c2)CC1	MITF primary 66 | MITF confirm inactive | AS interf ctr inactive
COc1cc(C(=O)N2c3ccccc3-c3c(ssc3=S)C2(C)C)cc(OC)c1OC	TEAD-YAP block 60.7
Cc1ccc(NC(=O)C2OC3OC4(CCCCC4)OC3C3OC4(CCCCC4)OC23)cc1Cl (stereo unspecified)	none
COc1ccc(CCNc2cc(-c3ccc(N4CCN(C)CC4)cc3)nc(N)n2)cc1	none
Clc1cccc(CN2CCN(Cc3cccnc3)CC2)c1	MITF primary 85 | MITF confirm inactive | AS interf ctr inactive
